A word on the residual activity: it is the signal under treatment as a percentage of the control signal.

The target of assay [1] is T1, Ephrin type-B receptor 1 (Homo sapiens) (UniProt P54762).
T1 sequence (whole entry): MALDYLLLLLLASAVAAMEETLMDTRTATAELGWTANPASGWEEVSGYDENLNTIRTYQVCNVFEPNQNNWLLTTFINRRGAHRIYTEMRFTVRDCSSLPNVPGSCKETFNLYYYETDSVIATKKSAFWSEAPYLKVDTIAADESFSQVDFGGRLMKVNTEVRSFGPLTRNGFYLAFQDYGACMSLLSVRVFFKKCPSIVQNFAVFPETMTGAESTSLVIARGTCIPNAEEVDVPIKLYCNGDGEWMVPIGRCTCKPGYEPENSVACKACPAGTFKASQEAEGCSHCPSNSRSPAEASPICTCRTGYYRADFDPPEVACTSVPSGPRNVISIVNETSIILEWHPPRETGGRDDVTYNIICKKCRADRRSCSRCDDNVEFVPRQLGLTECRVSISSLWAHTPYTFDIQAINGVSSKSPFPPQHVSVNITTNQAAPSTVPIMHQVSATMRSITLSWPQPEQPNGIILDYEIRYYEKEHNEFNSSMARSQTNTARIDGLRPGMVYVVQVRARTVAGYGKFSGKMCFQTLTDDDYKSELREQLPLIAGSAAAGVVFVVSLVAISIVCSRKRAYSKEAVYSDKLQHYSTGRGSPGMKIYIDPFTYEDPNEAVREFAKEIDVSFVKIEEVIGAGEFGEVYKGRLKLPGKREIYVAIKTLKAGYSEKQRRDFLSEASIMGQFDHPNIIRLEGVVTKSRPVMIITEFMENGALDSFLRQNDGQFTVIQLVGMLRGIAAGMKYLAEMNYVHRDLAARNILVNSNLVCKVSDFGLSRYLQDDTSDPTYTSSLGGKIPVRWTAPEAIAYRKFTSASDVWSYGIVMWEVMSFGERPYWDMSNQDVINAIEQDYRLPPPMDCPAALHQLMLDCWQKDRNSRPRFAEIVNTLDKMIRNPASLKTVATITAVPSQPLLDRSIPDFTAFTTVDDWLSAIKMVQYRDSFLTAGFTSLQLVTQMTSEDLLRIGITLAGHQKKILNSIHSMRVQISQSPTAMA
The conditions noted are these: at 10 µM.

For assay [2], the target named is T2, Ephrin type-B receptor 2 (Homo sapiens) (UniProt P29323).
T2 sequence (whole entry): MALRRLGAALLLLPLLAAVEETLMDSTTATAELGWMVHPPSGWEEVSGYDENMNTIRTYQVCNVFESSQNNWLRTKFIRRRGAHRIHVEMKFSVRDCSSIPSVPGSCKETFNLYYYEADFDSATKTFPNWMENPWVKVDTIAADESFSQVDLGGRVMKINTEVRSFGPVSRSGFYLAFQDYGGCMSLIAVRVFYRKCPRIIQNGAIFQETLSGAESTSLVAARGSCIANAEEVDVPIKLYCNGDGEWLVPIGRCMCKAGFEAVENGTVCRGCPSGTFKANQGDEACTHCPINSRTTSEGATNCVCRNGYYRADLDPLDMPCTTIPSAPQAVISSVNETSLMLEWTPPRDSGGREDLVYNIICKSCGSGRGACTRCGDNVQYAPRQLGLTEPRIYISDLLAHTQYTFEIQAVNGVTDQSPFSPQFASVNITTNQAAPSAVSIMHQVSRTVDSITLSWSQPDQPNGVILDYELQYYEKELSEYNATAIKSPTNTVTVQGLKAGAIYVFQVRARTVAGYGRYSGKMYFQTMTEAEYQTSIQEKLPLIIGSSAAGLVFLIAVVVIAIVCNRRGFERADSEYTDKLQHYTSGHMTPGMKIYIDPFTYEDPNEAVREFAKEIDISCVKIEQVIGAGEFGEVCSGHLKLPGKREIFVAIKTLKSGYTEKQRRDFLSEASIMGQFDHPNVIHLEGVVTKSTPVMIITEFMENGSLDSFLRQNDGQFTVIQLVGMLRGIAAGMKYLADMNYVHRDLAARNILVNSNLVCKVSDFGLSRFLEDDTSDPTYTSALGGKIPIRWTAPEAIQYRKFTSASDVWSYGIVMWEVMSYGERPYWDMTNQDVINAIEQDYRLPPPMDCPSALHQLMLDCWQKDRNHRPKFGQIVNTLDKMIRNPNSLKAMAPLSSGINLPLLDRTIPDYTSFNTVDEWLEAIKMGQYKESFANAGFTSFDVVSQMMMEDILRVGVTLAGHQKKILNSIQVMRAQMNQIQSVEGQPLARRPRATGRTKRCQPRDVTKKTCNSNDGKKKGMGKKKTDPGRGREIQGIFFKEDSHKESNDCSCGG
The conditions noted are these: at 1 µM.

The target of assay [3] is T2, Ephrin type-B receptor 2 (Homo sapiens). The conditions noted are these: at 10 µM.
Assay [4] addresses T3, Ephrin type-B receptor 3 (Homo sapiens) (UniProt P54753).
T3 sequence (whole entry): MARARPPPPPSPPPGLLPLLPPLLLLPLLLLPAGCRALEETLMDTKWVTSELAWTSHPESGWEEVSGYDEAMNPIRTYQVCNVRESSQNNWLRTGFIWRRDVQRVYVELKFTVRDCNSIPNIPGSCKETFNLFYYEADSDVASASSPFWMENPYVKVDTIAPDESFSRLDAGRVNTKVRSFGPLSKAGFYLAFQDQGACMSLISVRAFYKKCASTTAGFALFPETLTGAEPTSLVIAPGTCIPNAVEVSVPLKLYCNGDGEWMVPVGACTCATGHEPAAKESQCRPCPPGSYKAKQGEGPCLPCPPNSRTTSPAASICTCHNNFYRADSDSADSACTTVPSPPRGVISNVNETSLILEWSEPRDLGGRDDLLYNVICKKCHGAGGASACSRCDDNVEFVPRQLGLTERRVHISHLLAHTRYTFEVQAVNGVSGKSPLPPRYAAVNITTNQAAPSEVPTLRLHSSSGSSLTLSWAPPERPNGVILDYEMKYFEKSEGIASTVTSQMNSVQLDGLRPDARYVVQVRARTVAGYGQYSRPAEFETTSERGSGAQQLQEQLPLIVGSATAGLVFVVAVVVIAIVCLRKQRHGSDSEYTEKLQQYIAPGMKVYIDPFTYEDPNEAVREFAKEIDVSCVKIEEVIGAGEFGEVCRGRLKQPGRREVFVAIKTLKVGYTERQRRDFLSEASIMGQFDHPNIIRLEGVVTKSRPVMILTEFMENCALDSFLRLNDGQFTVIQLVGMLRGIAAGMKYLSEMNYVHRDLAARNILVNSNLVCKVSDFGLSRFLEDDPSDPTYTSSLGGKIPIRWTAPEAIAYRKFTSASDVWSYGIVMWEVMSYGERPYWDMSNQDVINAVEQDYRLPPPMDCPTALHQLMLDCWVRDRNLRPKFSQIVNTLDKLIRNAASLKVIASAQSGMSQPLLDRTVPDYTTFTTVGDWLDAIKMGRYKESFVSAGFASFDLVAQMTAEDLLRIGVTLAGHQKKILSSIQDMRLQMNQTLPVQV
The conditions noted are these: at 1 µM.

The target in assay [5] is T3, Ephrin type-B receptor 3 (Homo sapiens). The conditions noted are these: at 10 µM.
Assay [6] has as its target T4, Ephrin type-B receptor 4 (Homo sapiens) (UniProt P54760).
T4 sequence (whole entry): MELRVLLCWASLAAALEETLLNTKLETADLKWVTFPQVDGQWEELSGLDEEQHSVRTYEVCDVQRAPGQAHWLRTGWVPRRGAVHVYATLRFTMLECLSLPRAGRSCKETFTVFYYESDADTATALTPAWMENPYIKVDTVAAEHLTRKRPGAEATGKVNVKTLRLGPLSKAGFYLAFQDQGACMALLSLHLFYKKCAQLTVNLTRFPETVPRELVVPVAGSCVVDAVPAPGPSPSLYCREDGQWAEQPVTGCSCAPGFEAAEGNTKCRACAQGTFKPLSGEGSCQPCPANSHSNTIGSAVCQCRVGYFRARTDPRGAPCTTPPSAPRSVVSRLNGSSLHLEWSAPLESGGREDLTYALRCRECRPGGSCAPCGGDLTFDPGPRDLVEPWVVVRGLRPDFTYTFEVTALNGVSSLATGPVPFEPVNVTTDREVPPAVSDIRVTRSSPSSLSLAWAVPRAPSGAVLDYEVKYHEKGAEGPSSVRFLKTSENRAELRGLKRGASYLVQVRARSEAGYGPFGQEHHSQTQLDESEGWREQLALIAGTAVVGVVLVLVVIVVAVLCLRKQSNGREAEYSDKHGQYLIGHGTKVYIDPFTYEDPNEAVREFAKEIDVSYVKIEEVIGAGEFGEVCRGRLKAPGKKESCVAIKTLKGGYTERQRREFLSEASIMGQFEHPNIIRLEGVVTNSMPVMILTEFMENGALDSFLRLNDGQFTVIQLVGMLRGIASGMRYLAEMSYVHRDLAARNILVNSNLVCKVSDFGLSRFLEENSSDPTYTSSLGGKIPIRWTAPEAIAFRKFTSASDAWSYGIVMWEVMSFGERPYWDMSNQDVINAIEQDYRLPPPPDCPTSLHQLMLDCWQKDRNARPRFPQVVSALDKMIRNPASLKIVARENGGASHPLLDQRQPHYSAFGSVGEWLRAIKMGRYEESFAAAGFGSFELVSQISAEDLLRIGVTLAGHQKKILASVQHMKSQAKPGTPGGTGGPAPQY
The following applies: at 1 µM.

Assay [7] concerns the target T4, Ephrin type-B receptor 4 (Homo sapiens). The conditions noted are these: at 10 µM.
For assay [8], the target named is Receptor tyrosine-protein kinase erbB-4 (Homo sapiens) (UniProt Q15303). The following applies: at 1 µM.
The target is the same in assay [9]. The following applies: at 10 µM.
The target of assay [10] is Focal adhesion kinase 1 (Homo sapiens) (UniProt Q05397). The following applies: at 1 µM.
Focal adhesion kinase 1 (Homo sapiens), sequence (Q05397 2-1052 limits assumed): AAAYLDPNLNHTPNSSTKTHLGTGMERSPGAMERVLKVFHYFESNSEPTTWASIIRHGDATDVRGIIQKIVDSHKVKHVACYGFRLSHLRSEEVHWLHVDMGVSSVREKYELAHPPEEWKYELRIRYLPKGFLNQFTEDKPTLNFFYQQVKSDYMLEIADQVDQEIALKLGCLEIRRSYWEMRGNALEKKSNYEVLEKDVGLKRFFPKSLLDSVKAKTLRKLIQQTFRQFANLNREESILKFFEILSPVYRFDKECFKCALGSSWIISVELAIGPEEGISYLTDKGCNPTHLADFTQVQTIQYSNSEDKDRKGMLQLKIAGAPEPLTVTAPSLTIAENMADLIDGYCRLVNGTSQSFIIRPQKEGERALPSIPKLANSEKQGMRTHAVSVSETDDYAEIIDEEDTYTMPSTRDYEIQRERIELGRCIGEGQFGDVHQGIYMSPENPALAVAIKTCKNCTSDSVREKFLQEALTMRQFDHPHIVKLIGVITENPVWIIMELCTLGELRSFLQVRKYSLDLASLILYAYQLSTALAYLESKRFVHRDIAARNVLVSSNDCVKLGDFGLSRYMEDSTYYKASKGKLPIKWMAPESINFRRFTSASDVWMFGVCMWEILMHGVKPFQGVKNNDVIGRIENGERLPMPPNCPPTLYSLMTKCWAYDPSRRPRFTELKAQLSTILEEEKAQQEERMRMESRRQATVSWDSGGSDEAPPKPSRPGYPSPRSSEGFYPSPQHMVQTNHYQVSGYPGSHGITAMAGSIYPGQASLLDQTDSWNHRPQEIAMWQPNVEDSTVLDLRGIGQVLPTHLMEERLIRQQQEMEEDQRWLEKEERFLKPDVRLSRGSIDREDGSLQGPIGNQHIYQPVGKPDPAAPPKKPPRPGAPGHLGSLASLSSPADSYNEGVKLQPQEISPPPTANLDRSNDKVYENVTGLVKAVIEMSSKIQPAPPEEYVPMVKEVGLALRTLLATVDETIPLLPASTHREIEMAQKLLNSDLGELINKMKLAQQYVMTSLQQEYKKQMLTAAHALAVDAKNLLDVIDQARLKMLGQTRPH

Receptor tyrosine-protein kinase erbB-4 (Homo sapiens), sequence (Q15303 whole entry): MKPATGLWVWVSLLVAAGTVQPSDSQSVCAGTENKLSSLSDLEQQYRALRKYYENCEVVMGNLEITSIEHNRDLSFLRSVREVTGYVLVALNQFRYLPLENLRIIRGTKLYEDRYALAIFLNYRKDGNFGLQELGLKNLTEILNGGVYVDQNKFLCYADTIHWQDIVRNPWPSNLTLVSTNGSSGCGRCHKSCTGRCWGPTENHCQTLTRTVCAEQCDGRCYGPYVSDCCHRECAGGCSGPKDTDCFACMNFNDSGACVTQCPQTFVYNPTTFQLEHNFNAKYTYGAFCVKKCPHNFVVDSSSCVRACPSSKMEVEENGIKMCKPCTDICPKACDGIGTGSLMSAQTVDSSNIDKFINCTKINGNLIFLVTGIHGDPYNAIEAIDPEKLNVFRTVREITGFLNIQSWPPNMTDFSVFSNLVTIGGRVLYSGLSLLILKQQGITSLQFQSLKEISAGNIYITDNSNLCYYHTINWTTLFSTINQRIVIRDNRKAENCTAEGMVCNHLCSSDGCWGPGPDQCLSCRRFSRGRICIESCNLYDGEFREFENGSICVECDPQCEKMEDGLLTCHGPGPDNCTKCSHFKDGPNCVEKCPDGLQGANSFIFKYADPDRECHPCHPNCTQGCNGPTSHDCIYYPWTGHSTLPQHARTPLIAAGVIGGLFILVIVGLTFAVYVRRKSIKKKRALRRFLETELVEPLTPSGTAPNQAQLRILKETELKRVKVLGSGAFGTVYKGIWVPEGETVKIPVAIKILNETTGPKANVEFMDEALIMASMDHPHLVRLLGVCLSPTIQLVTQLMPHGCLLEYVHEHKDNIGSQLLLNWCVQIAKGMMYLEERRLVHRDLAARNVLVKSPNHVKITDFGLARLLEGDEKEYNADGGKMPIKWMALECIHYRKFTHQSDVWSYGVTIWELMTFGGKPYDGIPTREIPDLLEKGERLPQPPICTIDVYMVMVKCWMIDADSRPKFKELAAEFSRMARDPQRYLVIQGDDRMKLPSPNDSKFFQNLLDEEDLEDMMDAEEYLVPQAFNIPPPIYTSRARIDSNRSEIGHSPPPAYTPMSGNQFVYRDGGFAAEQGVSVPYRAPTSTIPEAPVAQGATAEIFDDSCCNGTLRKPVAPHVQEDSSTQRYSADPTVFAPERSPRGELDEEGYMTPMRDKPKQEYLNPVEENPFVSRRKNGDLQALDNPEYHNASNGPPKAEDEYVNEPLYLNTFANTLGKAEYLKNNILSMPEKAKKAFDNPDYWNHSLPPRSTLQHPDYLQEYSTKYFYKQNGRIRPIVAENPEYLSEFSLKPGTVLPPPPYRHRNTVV

Regarding `Nc1n[nH]c2nnc(-c3c(-c4ccccc4)nn4ccccc34)cc12`, the residual activity was 87% in assay [1]; 117% in assay [2]; 110% in [3]; 101% (inactive) in assay [4]; 104% in assay [5]; 83% in assay [6]. In addition, the residual activity worked out at 67% in assay [7], 81% in assay [8], 57% in [9] and 96% in assay [10].
